Pf growth 48h: P. falciparum growth inhibition at 48 hours (one generation); P. falciparum luciferase growth in erythrocytes, 48 h; Potency, µM (doses to about 28.7 µM), for the others: at the highest dose activity change, negative = inhibition, hits mostly inhibitors; actives 5.9% (n = 310,000); AID 504832; further: potency means the concentration at half of the fitted maximal effect; on the % scale 0 is the no-effect control and ±100 the full control effect
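Compounds are pin-transferred into medium, infected erythrocytes (2% hematocrit, 0.1% parasitemia final) are added, and plates sit one parasite generation at 37 C in 5% CO2. Detection reagent is then added and luminescence measured.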
Cycloheximide cs: counter-screen for Shiga toxin inhibitors: cycloheximide protein synthesis inhibition. cell reporter, cycloheximide protein synthesis inhibition counterscreen. AID 2314. max response, %. actives 12% (n = 300,000); in the data active means max response mostly above about 13%, no sharp cut-off; inactive means mostly below about 14%; further: read at 38.3 µM for the half of the compounds with a filed dose; 0% is about no effect
Shiga toxin inh: Shiga toxin inhibition | actives 9.2% (n = 290,000) | Vero cells, Shiga toxin protein synthesis inhibition reporter | inhibition, % at 38.7 µM | AID 2315; in the data active means inhibition mostly above about 28%, no sharp cut-off; inactive means mostly below about 43%; further: 0% is about no effect
Giardia FBPA inh: Giardia lamblia aldolase inhibition; A8B2U2; purified Giardia FBPA; Potency, µM (series often up to 59.6 µM), without a hit: top-dose activity, negative = inhibition, actives largely listed as inhibitors; actives 0.71% (n = 290,000); AID 2451; further: potency means the concentration at half of the fitted maximal effect; on the % scale 0 is the no-effect control and ±100 the full control effect; nearly all actives have a fitted effect of over 55% in size
Target sequence (A8B2U2 whole entry, looked up): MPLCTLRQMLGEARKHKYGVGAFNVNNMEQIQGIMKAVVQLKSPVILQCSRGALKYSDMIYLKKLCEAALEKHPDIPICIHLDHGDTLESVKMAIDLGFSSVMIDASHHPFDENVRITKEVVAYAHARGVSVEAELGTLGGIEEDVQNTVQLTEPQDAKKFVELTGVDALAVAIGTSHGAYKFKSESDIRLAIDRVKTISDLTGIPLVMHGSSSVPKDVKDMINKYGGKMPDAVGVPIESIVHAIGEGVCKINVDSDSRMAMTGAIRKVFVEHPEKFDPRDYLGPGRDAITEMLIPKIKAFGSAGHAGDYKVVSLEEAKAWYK
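Giardia FBPA (40 nM reagent) was preincubated 10 min at RT with compound (up to 57.5 uM final), then substrate plus GAPDH/TPI/NAD/arsenate coupling system with diaphorase/resazurin was added; resorufin fluorescence (525/598 nm) was read after 20 min.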
NS1 function inh: inhibitors of influenza NS1 protein function. actives 0.4% (n = 270,000). Potency, µM (titrated, usually from 46.1 µM), for the others: top-dose activity, positive = more growth. AID 2326; calls by dose curve; further: potency means the concentration at half of the fitted maximal effect; actives are rising curves; nearly all actives have a fitted effect of over 50% in size
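Compounds were scored for reversing the slow growth caused by influenza A NS1 in S. cerevisiae, measured by optical density at 600 nm. Assay medium contained 2% galactose at pH 6.0; NS1-free yeast of the same strain were the positive control.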
Pf growth 96h: P. falciparum growth inhibition at 96 hours | AID 504834 | Potency, µM (doses to about 28.7 µM), for inactives: top-dose activity change, negative = inhibition, usual class: inhibitors | actives 6.9% (n = 320,000) | P. falciparum luciferase reporter growth, 96 h; further: potency means the concentration at half of the fitted maximal effect; on the % scale 0 is the no-effect control and ±100 the full control effect
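Infected RBCs, 2% Hct / 0.05% parasitemia final; luciferase-reporter P. falciparum; cpd 96 h, 37 C, 5% CO2; luciferase detection reagent; luminescence.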
The depositor's hits bear a star; ? = inconclusive; . = no result shown; [ ] = remark or other dose. In the library only some 21% were active in any assay of this set; here they are far more common. Unless noted, the call rests on the fitted dose curve; in most records, active means well fitted curve in the direction sought with a large enough effect; inconclusive means small, poorly fitted or top-dose-only effect, or another doubt; inactive means no such curve, though single readings can be large; an effect the other way counts as inactive or inconclusive.

SMILES | Pf growth 48h | Cycloheximide cs | Shiga toxin inh | Giardia FBPA inh | NS1 function inh | Pf growth 96h
O=C(NC12CC3CC(CC(C3)C1)C2)c1ccco1 | ? | 0 | -16 | -8% | -2% | 0%
CC(C)N(C(=O)CS(=O)(=O)c1ccc(Cl)c(Cl)c1)C(C)C | -10% | -1 | -7 | 1% | -4% | 0%
O=C(CNc1ccc(F)cc1)c1ccccc1 | ? | 23* | 52 | 0% | -1% | -22%
COc1ccc(C/C(C)=N/Nc2nc(C)cc(=O)[nH]2)cc1 | ? | 8 | 8 | ? | . | 68%
COc1ccc(N2CC(C(=O)N[C@H](C(=O)NC3CCCCC3)C(C)C)CC2=O)cc1 (stereo partly specified) | 0% | -4 | 25 | . | 11% | 14%
OC(COc1ccccc1F)CN1CCC(Cc2ccccc2)CC1 (stereo unspecified) | -16% | 1 | -5 | ? | -29% | ?
CCCN1CC(=O)N2C(c3ccccc3)c3[nH]c4ccccc4c3C[C@H]2C1=O (stereo partly specified) | 2.3µM* | 2 | -9 | -10% | 4% | ?
O=C(N/N=C/c1cc(Br)c(O)c(Br)c1)C1CC1 | 7% | -4 | 32 | . | 1% | 40%
COc1cc(C(=O)NNC(=S)NC(=O)/C=C/c2ccccc2)cc(OC)c1OC | ? | 7 | 9 | 21% | 6% | -25%
CCOC(=O)c1cnc(-n2nc(C)cc2C)nc1NNc1cc(-c2ccccc2)nc(C)n1 | ? | -3 | -5 | 12% | 7% | ?
COc1ccc(/C(C)=N/NC(=O)c2ccccc2N)cc1 | ? | 34* | 78* | 1% | . | 3.7µM*
O=C(N/N=C/CCc1ccccc1)C1CCCCC1 | -1% | 8 | 26 | -3% | 1% | 8%
O=C(COc1ccc2c(c1)oc(=O)c1ccccc12)NCCN1CCOCC1 | 8% | -2 | -8 | 4% | -21% | 8%
COc1ccc(NC(=O)c2ccc([N+](=O)[O-])o2)cc1 | ? | 9 | 21 | -13% | -62% | 0%
Cc1cc(=O)[nH]c(N/N=C/c2ccc(O)c(O)c2)n1 | ? | -5 | 10 | -24% | 5% | 4%
O=C(O)CCC(=O)N1N=C(c2ccccc2)CC1c1ccc2c(c1)OCO2 (stereo unspecified) | -4% | 9 | 17 | 12% | -2% | ?
COc1ccc(COC(=O)N/N=C2/C[C@@H](O)[C@@H](O)[C@@H]3[C@@H]4C(=O)N(Cc5ccccc5)C(=O)[C@H]4CC[C@@H]23)cc1 | . | . | . | 2%[12.9 µM] | . | .
O=C(N/N=C/c1cn(-c2ccccc2)nc1-c1ccc2c(c1)OCCO2)c1ccncc1 | 134% | 29* | 50* | 2% | . | 112%
CCn1c(SCC(=O)NC2=NCCS2)nnc1C(C)NC(=O)c1ccccc1Br (stereo unspecified) | 31% | -5 | 29 | -7% | 7% | -4%
CC(C)CN1CCC2(CC1)CCN(C(=O)c1cc(C(F)(F)F)cc(C(F)(F)F)c1)CC2 | . | . | . | 5% | . | .
CCOC(=O)CNC(=O)c1cc(OC)cc(OC)c1 | 29% | 7 | 33 | 1% | . | 0.93µM*
CC(C)[C@@H](C(=O)NC1CCN(Cc2ccccc2)CC1)N1C(=O)N2CCc3c([nH]c4ccccc34)[C@@]2(C)C1=O | ? | -4 | -8 | -6% | 5% | 7.4µM*
Cc1c(C(=O)OC(C)C)sc(N)c1C(=O)OC(C)C | 49% | 32* | 107* | -5% | -4% | 23%
O=c1oc2ccc(Cl)cc2nc1/C=C(\O)c1cccs1 | ? | 62* | 56* | ? | -42% | -10%
CC1=NN(C(N)=S)C(=O)C1N=Nc1ccccc1C (stereo unspecified) | ? | 11 | 38 | ? | -60% | 0%
SMILES | Pf growth 48h | Cycloheximide cs | Shiga toxin inh | Giardia FBPA inh | NS1 function inh | Pf growth 96h
CN(C(=O)C1CCC(=O)N(Cc2cccc(F)c2)C1)C1CCCCC1 (stereo unspecified) | 0% | 87* | 121* | . | 10% | 32%
Cc1ccc(NC(=O)C2Cc3ccccc3CN2C(=O)c2ccccc2)cc1Cl (stereo unspecified) | 3% | 18* | 3 | ? | 10% | ?
O=C(CCC1CCCCC1)Nc1ccccc1O | -61% | 39* | 107* | 0% | -62% | .
O=C(O)c1cc(N=Nc2ccc([N+](=O)[O-])cc2)ccc1O | . | . | . | . | -4% | .
CCOC(=O)C(NC(=O)C1C(C)N1S(=O)(=O)c1ccc(C)cc1)C(=O)OCC (stereo unspecified) | 83% | -2 | 15 | . | 13% | 38%
C/C(=N/NC(=O)c1ccncc1)c1ccc(NC(=O)c2ccc(Cl)cc2Cl)cc1 | 48% | 63* | 43 | . | 8% | -1%
COc1ccc(NC(C)=O)cc1S(=O)(=O)Nc1cccc(S(=O)(=O)NC2=NCCC2)c1 | -1% | . | . | . | . | -23%
CCN(CC)S(=O)(=O)c1cccc(NC(=O)c2cccc(S(=O)(=O)N3CCCC3)c2)c1 | 9.3µM* | . | . | . | . | 12µM*
Cc1cc2ccccn2c1C(=O)c1ccc(Cl)cc1 | -2% | 21 | 41 | . | -66% | -3%
Nc1nc2ccccc2n1C(=O)CCc1ccccc1 | 155% | 46* | 95* | -1% | -1% | .
Cc1ccc(C(=O)c2cc(C)sc2NC(=O)CN2CCN(C(=O)c3ccco3)CC2)cc1 | 1.3µM* | -4 | -12 | -10% | -4% | 7%
O=C(/C=C/c1cccc([N+](=O)[O-])c1)OCC1CCCO1 (stereo unspecified) | 0% | 11* | 26* | 6% | 15% | 5%
COc1ccc(C2CC(=O)C(C3NCCc4ccccc43)=C(O)C2n2cncn2)cc1 (stereo unspecified) | 17µM* | 6 | -5 | -6% | . | 66%
Cc1nn2c(NCCCN(C)C)c3c(nc2c1-c1ccccc1)CCC3 | . | -3 | -22 | 8% | -3% | 10µM*
Clc1cccc(C2Nc3cccc4cccc(c34)N2)c1 | 7.4µM* | 1 | -7 | -27% | 30% | 63%
CNC(=S)N=Nc1c(O)[nH]c2ccccc12 | 3% | 6 | 17* | -4% | -6% | -4%
COc1ccc(OCC(=O)N(Cc2sccc2C)C2CCS(=O)(=O)C2)cc1 (stereo unspecified) | -5% | -3 | 2 | . | 6% | ?
CC(C)CN(C1CCS(=O)(=O)C1)S(=O)(=O)c1ccc(C(C)C)cc1 (stereo unspecified) | -15% | . | . | . | . | ?
